The panel holds about 83,000 compounds, 20% with a hit somewhere; the sample as a whole holds those more often.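 A percent growth of 40 corresponds to 60% growth inhibition; 0 means no net growth; -100 means all cells died. Active threshold: below 10.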 Unmarked numbers belong to inactive results. The source made the active and inactive calls.
What follows are molecules tested on MDA-MB-468 breast (assay: NCI-60 one-dose screen, 48 h (100 = growth as untreated, 0 = no growth, -100 = all killed)). Conditions: 10 µM unless noted.

Row | Compound | growth
1 | Cc1nc2cc(Nc3nc(NCCO)nc(Nc4ccc(F)cc4)n3)ccc2n1Cc1ccccc1 | 99.2%
2 | N#Cc1cnc2ccc(-c3cnc4n[nH]nc4c3)cc2c1N1CCc2cc(F)c(Cl)cc21 | -13.9% (active)
3 | O=c1[nH]c2ccccc2n1C1CCN(CCOc2ccccc2)CC1 | 78.9%
4 | COc1cccc(C(=O)NCCCNc2cc(-c3cn(-c4ccccc4)nc3-c3cccc(OC)c3)ccn2)c1 | 29.1%
5 | O=[N+]([O-])c1ccc(CO)cc1 | 0.448% (active)
6 | N#C/C(=C\c1ccc([N+](=O)[O-])s1)c1nc2cc(Br)ccc2s1 | 32.4%
7 | CCOC(=O)CSc1nc2ccccc2c(=O)n1Cc1ccc(S(N)(=O)=O)cc1 | 105%
8 | COc1cc(OC)cc(-c2ccc(-c3ccc(C(=N)N)s3)s2)c1 | -76.9% (active)
9 | COc1cc(C=O)ccc1OC1OC(COC(C)=O)C(OC(C)=O)C(OC(C)=O)C1OC(C)=O (centres undefined) | 100%
10 | NC(=O)c1ccc(-c2c3ccccc3cc3c2ccc2ccccc23)cc1 | -11.3% (active)
11 | CC(C)(C)CC(C)(C)n1nnnc1C(NC12CC3CC(CC(C3)C1)C2)c1ccccc1 (centres undefined) | 65.7%
12 | O=c1c2cnn(-c3ccccc3)c2n2c(CN3CCOCC3)nnc2n1-c1ccccc1 | 116%
13 | CC(C)Nc1cc(-c2c[nH]c(C(=O)N[C@H](CO)c3cccc(Cl)c3)c2)c(Cl)cn1 | 43.6%
14 | CC12CCC3C4(C)COC(c5ccccc5Cl)OC4CCC3(C)C1CC(C1=CCOC1=O)O2 (centres undefined) | 24.9%

Source: PubChem BioAssay (NCI)
